Assay [1] addresses Glutathione peroxidase 1 (Homo sapiens) (UniProt P07203). Description: Primary qHTS Assay for Inhibitors of Recombinant Selenoprotein Glutathione Peroxidase 1 (GPX1) (AID 1845191). Also: nearly all actives have a fitted effect of over 65% in size. Also: potency is read from the fitted curve at half-maximal effect. As to activity, negative = inhibition: % is scaled to controls: 0 for no effect and ±100 for the full control effect. The method in brief: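 GR-coupled readout: NADPH consumption tracked by fluorescence, ex 340/em 450 nm, at t=0 and after 15 min at RT. Final mix 10 nM GPX1, 1 mM GSH, 0.5 mM CHP, 0.5 mM NADPH, 100 nM GR, 0.01% BSA, following 30 min enzyme–compound preincubation.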
(In general: qHTS replaces the single test concentration by a dilution series.)

Assay [2] concerns the target Phospholipid hydroperoxide glutathione peroxidase GPX4 (Homo sapiens) (UniProt P36969). The assay can be described thus: Primary qHTS Assay for Inhibitors of Recombinant Selenoprotein Glutathione Peroxidase 4 (GPX4) (AID 1845192). Also: nearly all actives have a fitted effect of over 65% in size. Also: potency is read from the fitted curve at half-maximal effect. As to activity change, negative = inhibition: series mostly up to about 50 µM; % is scaled to controls: 0 for no effect and ±100 for the full control effect. The method in brief: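 Steps: GPX4 plus compound, 30 min RT; add GR/GSH/NADPH master mix; start with cumene hydroperoxide; read 340/450 nm fluorescence at 0 and 15 min. Finals were 200 nM GPX4, 1 mM GSH, 0.5 mM CHP, 0.5 mM NADPH, 100 nM GR.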

The target of assay [3] is Luciferin 4-monooxygenase (Photinus pyralis) (UniProt P08659). The assay can be described thus: Primary firefly luciferase (FLuc) qHTS assay for identification of artifact compounds. (AID 1845220). Also: nearly all actives have a fitted effect of over 60% in size.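 As to activity change, negative = inhibition: series mostly up to about 54 µM; plate controls were DMSO vehicle for no effect and no enzyme for full effect.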 The method in brief: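 D-luciferin and ATP (10 uM each, final) in Tris acetate buffer pH 7.6 were incubated with compounds for 15 min at room temperature. The reaction was started with 10 nM Photinus pyralis luciferase and luminescence read after 5 min. Percent inhibition was fitted to a 4-parameter Hill equation.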

Assay [4] is described as follows: Primary fluorescence-based thiol-reactive (MSTI) qHTS assay for identification of artifact compounds. (AID 1845221). Also: nearly all actives have a fitted effect of over 65% in size. Also: potency is read from the fitted curve at half-maximal effect.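 As to activity change, negative = thiol reactive: series mostly up to about 54 µM; thiol-reactive compounds lower the probe fluorescence signal.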 The gist of the method: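 MSTI probe at 4 uM final in 2% DMSO/PBS pH 7.4; compounds, 1 h at room temperature in dark. Fluorescence Ex/Em 525/598 nm, normalised to Acetyl-MSTI and MSTI, fitted to 4-parameter Hill.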
Assay [5] has as its system Nanoluciferase (engineered Oplophorus gracilirostris luciferase). Description: Primary Nanoluciferase (NLuc) qHTS assay for identification of artifact compounds. (AID 1845222).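 Also: series mostly up to about 54 µM; 0% = DMSO and -100% = no enzyme.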 The method in brief:
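Diluted conditioned medium from NLuc-expressing S16 cells treated with compounds for 15 min at room temperature, then Nano-Glo substrate added; luminescence read after 5 min. Percent inhibition versus no-enzyme and DMSO controls fitted to 4-parameter Hill equation.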

This is an account of results in PubChem BioAssay (NCATS).

Several values for one entry are separate records, joined by “and”; a condition that tells them apart may be missing. Identical values can stand only once. A number with no mark means an inactive call. Results filed as inconclusive are left out. Activity calls are given as the source filed them. Calls follow the shape of the dose curve; as a rule, active = well fitted curve in the direction sought with a large enough effect; inconclusive = small, poorly fitted or top-dose-only effect, or another doubt; inactive = no such curve, though single readings can be large; an effect the other way counts as inactive or inconclusive.

Glutathione peroxidase 1 (Homo sapiens), sequence (P07203 whole entry, looked up): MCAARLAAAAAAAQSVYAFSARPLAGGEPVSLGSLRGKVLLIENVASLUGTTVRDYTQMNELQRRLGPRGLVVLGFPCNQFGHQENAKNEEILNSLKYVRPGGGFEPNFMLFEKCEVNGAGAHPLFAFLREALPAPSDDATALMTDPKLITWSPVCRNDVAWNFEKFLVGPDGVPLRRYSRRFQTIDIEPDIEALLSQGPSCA
Phospholipid hydroperoxide glutathione peroxidase GPX4 (Homo sapiens), sequence (P36969 whole entry, looked up): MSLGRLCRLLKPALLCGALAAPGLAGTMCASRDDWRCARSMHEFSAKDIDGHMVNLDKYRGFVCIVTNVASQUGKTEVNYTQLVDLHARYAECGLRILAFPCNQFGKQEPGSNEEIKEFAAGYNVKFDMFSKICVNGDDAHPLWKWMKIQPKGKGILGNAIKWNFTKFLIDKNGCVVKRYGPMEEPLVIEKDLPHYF

In the case of `CC(=O)c1ccc2c(c1)[C@H](NC(=O)c1ccc(F)c(Cl)c1)[C@H](O)C(C)(C)O2`, the Potency entry in assay [1], in assay [2], in assay [3], in assay [4] and in assay [5] was “inactive” throughout.

Take `C=C1C(=O)O[C@@H]2/C=C(\CO)CC/C=C(\CO)[C@H](OC(C)=O)C(OC(=O)C(C)CC)C12` (stereo not given in full): the Potency result in assay [1], in assay [2], in assay [3], in assay [4] and in assay [5] was “inactive” throughout.

`O=C(OC1CN2CCC1CC2)N1CCc2ccccc2C1c1ccccc1` (stereo not given): the Potency entry in assay [1], in assay [2], in assay [3], in assay [4] and in assay [5] was “inactive” throughout.

Take `Cn1ncc(Cl)c1-c1cc(C(=O)N[C@H](CN)Cc2ccc(F)c(F)c2)sc1Cl`: the Potency entry in assay [1], in assay [2], in assay [3], in assay [4] and in assay [5] was “inactive” throughout.

For the molecule `C=C(C)C(=O)OC1CC2(C)OC(=CC2=O)C(=C)CC2OC(=O)C(=C)C12` (stereo not given), the Potency entry in assay [1], in assay [2], in assay [3], in assay [4] and in assay [5] was “inactive” throughout.

`CC1(C)CC[C@]2(C(=O)O)CC[C@]3(C)C(=CCC4[C@@]5(C)C[C@@H](O)[C@H](O)[C@@](C)(CO)C5CC[C@]43C)[C@@H]2[C@@H]1O` (stereo not given in full): the Potency result in assay [1], in assay [2], in assay [3] and in assay [5] was “inactive” throughout. Moreover, the Potency in assay [4] was 10.3 µM (active).

In the case of `COC1=CC(=O)C[C@@H](C)[C@@]12Oc1c(Cl)c(OC)cc(OC)c1C2=O`, the Potency result in assay [1], in assay [2], in assay [3], in assay [4] and in assay [5] was “inactive” in each case.

With `CCn1nc(C2CCN(C(=O)CCO)CC2)nc1-c1cnc(N)c(-c2nnc(C(C)(C)C)o2)n1`, the Potency is 20.2 µM (active) and 20.5 µM (active) in assay [1]; 14.3 µM (active) in assay [2]. The Potency entry in assay [3], in assay [4] and in assay [5] was “inactive” each time.

On to `COCCNCc1ccc(-c2cc3nccc(Oc4ccc(NC(=O)C5(C(=O)Nc6ccc(F)cc6)CC5)cc4F)c3s2)nc1`, for which the Potency entry in assay [1], in assay [2], in assay [3], in assay [4] and in assay [5] was “inactive” each time.

In the case of `C[C@@H]1O[C@@H](O[C@H]2[C@@H](OC(=O)[C@]34CCC(C)(C)CC3C3=CCC5[C@@]6(C)C[C@H](O)[C@H](O[C@@H]7O[C@H](CO)[C@@H](O)[C@H](O)[C@H]7O[C@@H]7OC[C@@H](O)[C@H](O)[C@H]7O)[C@@](C)(C(=O)O)C6CC[C@@]5(C)[C@]3(C)CC4)OC[C@H](O)[C@@H]2O)[C@H](O)[C@H](O)[C@H]1O[C@@H]1OC[C@@H](O)[C@H](O)[C@H]1O` (stereo not given in full), the values for the outcome in assay [1] and in assay [3] were “inactive [at 9.52 µM]” and “inactive [at 11.6 µM]”, respectively. In assay [2], the activity change, negative = inhibition was 1.61% [at 9.73 µM]. The activity change, negative = thiol reactive in assay [4] is 151% [at 11.5 µM]. The activity, negative = inhibition in assay [5] is 3.4% [at 11.6 µM].

Turning to `C=C1CO[C@@]2(O[C@H]3CC4C5CC=C6C[C@@H](O)C[C@@H](O[C@@H]7OC[C@H](O)[C@H](O[C@@H]8OC[C@@H](O)[C@H](O)[C@H]8O)[C@H]7O[C@@H]7O[C@@H](C)[C@H](OC(C)=O)[C@@H](OC(C)=O)[C@H]7OC(C)=O)[C@]6(C)C5CC[C@]4(C)[C@@H]3[C@@H]2C)[C@@H](O)[C@H]1OC1OC(C)C(O)C(O)C1O` (stereo not given in full), the values for the activity, negative = inhibition in assay [1] and in assay [5] were 0.917% [at 9.52 µM] and 1.51% [at 11.6 µM], respectively. Moreover, the outcome was “inactive [at 9.73 µM]” in assay [2] and “inactive [at 11.6 µM]” in assay [3]. Moreover, in assay [4], the activity change, negative = thiol reactive is 69.1% [at 11.5 µM].

`CCN(CC)C(=O)c1ccc(Nc2nc(OCC3CCCCC3)c3[nH]cnc3n2)cc1`: the Potency entry in assay [1], in assay [2], in assay [3], in assay [4] and in assay [5] was “inactive” each time.

On to `CC(=O)O[C@@H]1C[C@]2(C)[C@@]3(CCC4[C@@]5(C)CC[C@H](O[C@@H]6O[C@H](C(=O)O)[C@@H](O)[C@H](OC7OC(CO)C(O)C(O)[C@H]7O[C@@H]7O[C@@H](C)[C@H](O)[C@@H](O)[C@H]7O[C@@H]7OC[C@](O)(CO)[C@H]7O)[C@H]6OC6OC(CO)C(O)C(O)C6O)C(C)(C)C5CC[C@]42C)OC[C@@]12CCC(C)(C)CC23` (stereo not given in full), for which the activity, negative = inhibition in assay [1] was -11.2% [at 9.52 µM]; in assay [5] it was 0.912% [at 11.6 µM]. Besides, the activity change, negative = inhibition in assay [2] was -2.16% [at 9.73 µM]; in assay [3], -3.18% [at 11.6 µM]. Moreover, the activity change, negative = thiol reactive in assay [4] was 238% [at 11.5 µM].

In the case of `CC(CCC1(O)OC2CC3C4CC=C5CC(O[C@@H]6O[C@H](CO)[C@@H](O[C@@H]7O[C@@H](C)[C@H](O)[C@@H](O)[C@H]7O)[C@H](O)[C@H]6O[C@@H]6O[C@@H](C)[C@H](O)[C@@H](O)[C@H]6O)CCC5(C)C4CCC3(C)C2C1C)CO[C@@H]1O[C@H](CO)[C@@H](O)[C@H](O)[C@H]1O` (stereo not given in full), the Potency result in assay [1] and in assay [2] was “inactive” each time. The activity change, negative = inhibition in assay [3] is -3.06% [at 11.6 µM]. Besides, in assay [4], the activity change, negative = thiol reactive is 218% [at 11.5 µM]. Also, the activity, negative = inhibition in assay [5] is 2.85% [at 11.6 µM].

Turning to `Clc1ccc(Cn2c(Cc3ccccc3)nc3ccccc32)cc1`, the Potency entry in assay [1], in assay [2], in assay [3], in assay [4] and in assay [5] was “inactive” each time.

For `Cc1cc(C(=O)Nc2cc(Oc3ccc4nc(NC(=O)C5CC5)cn4n3)ccc2C)n(C)n1`, the Potency entry in assay [1], in assay [3], in assay [4] and in assay [5] was “inactive” each time. In assay [2], the Potency was 25.5 µM (active).

In the case of `O[C@@](Cc1ncc(CC2(C(F)(F)F)CC2)[nH]1)(c1ccc(-n2cccn2)cc1)C(F)(F)F`, the Potency result in assay [1], in assay [2], in assay [3], in assay [4] and in assay [5] was “inactive” throughout.

Turning to `CC1CCC(=O)CC(SCC(O)C(=O)O)CCC(=O)O1` (stereo not given), the Potency entry in assay [1], in assay [2], in assay [3], in assay [4] and in assay [5] was “inactive” throughout.

As for `N[C@@H]1c2cccnc2[C@H](OC(=O)N2CCC(n3c(=O)[nH]c4ncccc43)CC2)CC[C@H]1c1cccc(F)c1F`, the Potency entry in assay [1], in assay [2], in assay [3], in assay [4] and in assay [5] was “inactive” throughout.

For `C/C=C\NC(=O)C1NC(=O)C(CC(N)=O)NC(=O)C(NC(=O)C(=O)C(C)CC)Cc2ccc(O)c(c2)-c2cccc3c2NC(=O)C3(O)C1O` (stereo not given), the Potency result in assay [1], in assay [2], in assay [3], in assay [4] and in assay [5] was “inactive” throughout.
